Active and inactive are the calls of the source. Rule as the data show it, unless noted: active = nuclear beta-catenin stimulation mostly above about 4.2% (no sharp cut-off); inactive = mostly below about 10%.
Columns and labels:
[1] = Wnt pathway potentiators raising nuclear beta-catenin – imaging, WNT3A-conditioned medium, mouse C2C12, NPC library, primary screen (AID 1117326); conditions: stronger effect = higher value; also: reference of the scale not given here
[2] = stimulators of insulin release from INS-1E, primary screen, cell-based, 5 mM glucose, NPC library (AID 1117329;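 active = compound raises insulin release from rat beta cells at 5 mM glucose, no numeric limit stated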; also: reference of the scale not given here); conditions: rat INS-1E insulin secretion, at 10 µM, stronger effect = higher value
[3] = growth inhibition of GSK3B-pretreated HCT116 cells – cell-based, CellTiter-Glo, 0.2 to 20 µM (AID 1117336;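 active = compounds lowering colon cancer cell viability after pretreatment blocking the GSK3B kinase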); conditions: HCT116 viability after GSK3B inhibitor, at 20 µM, stronger effect = higher value
[4] = inhibition of endothelial tube formation, primary screen, imaging, VEGF stimulated, CD31 staining, tube area, NPC library (AID 1117340;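 active = compound that reduces growth-factor-driven endothelial tube area in a mixed cell culture, no cutoff stated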); conditions: VEGF-stimulated ADSC/ECFC co-culture, at 10 µM, stronger effect = higher value
[5] = GLP1 release stimulators, primary, NCI-H716, NPC library (AID 1117341;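 active = compound raises GLP1 secretion from the human gut endocrine cells, with no numeric limit stated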; also: reference of the scale not given here); conditions: NCI-H716 cells, at 10 µM, stronger effect = higher value
[6] = HCT116 colon cancer cell growth inhibition, primary screen, CellTiter-Glo luminescence, NPC library (AID 1117342;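 active = compounds that lower survival of HCT116 colon cancer cells in the luminescence readout, no numeric limit stated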); conditions: at 20 µM (top of the series)
[7] = reduced SW480 viability measured with CellTiter-Glo, NPC library, primary (AID 1117343;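 active = compounds that lower viability of the colon cancer cells in the luminescence readout, with no numeric limit stated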); conditions: CellTiter-Glo luminescence; at 20 µM (top of the series)
[8] = NPC library primary testing for decreased DLD-1 cell viability via CellTiter-Glo (AID 1117346;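 active = compounds that lower survival of DLD-1 colon cancer cells in the luminescence readout, no cutoff given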); conditions: DLD-1 viability, CellTiter-Glo luminescence; at 20 µM (top of the series)

Compound | nuclear beta-catenin stimulation ([1]; at 10 µM) | nuclear beta-catenin stimulation ([1]; stimulation, at 2 µM) [%] | insulin secretion stimulation [2] | viability decrease [3] | tube area decrease [4] | GLP1 secretion stimulation [5] | inhibition of viability [6] | viability decrease (inhibition) [7] | viability decrease (inhibition) [8]
CC(C)(Oc1ccc(Cl)cc1)C(=O)OCCCOC(=O)C(C)(C)Oc1ccc(Cl)cc1 | 0.7% (inactive) | 2.2 | 0.5% (inactive) | 11% (inactive) | 2.3% (inactive) | -0.1% (inactive) | 5.6% (inactive) | 8.9% (inactive) | 4% (inactive)
CCN(CC)CCOC(=O)C1(c2ccccc2)CCCC1 | -1.2% (inactive) | -0.5 | 9.3% (inactive) | -14.1% (inactive) | 22.6% (inactive) | -2.7% (inactive) | 4% (inactive) | -1.9% (inactive) | -2.6% (inactive)
CCCC(=O)O[C@]1(C(=O)CCl)[C@@H](C)C[C@H]2[C@@H]3CCC4=CC(=O)C=C[C@]4(C)[C@@]3(F)C(=O)C[C@@]21C | 3.8% (inactive) | -0.1 | 3% (inactive) | 0.4% (inactive) | 36.7% (inactive) | -0.4% (inactive) | 70.5% (active) | 99.8% (active) | 47% (inactive)
C[C@@H]1C[C@H]2[C@@H]3CCC4=CC(=O)C=C[C@]4(C)[C@@]3(F)[C@@H](O)C[C@]2(C)[C@@]1(O)C(=O)COC(=O)c1ccncc1 | 2.8% (inactive) | 2.8 | -1% (inactive) | -41.3% (inactive) | -2.4% (inactive) | -1.9% (inactive) | -4.43% (inactive) | 5.8% (inactive) | -18.6% (inactive)
C[C@@]12CCC[C@H]1[C@@H]1CC[C@H]3C[C@@H](O)CC[C@]3(C)[C@H]1CC2 | 3% (inactive) | -0.1 | -1% (inactive) | 65.4% (active) | -28.4% (inactive) | 4% (inactive) | -11.6% (inactive) | 121% (active) | 103% (active)
CCOC(=O)Cn1cccc1-c1nc(-c2ccc(OC)cc2)c(-c2ccc(OC)cc2)s1 | -0.6% (inactive) | -1.4 | 1.9% (inactive) | 35.5% (inactive) | 6.7% (inactive) | -0.1% (inactive) | 46% (inactive) | 88.2% (active) | 77.5% (active)
Cc1cccc(C)c1OCC(=O)N[C@@H](Cc1ccccc1)[C@@H](O)C[C@H](Cc1ccccc1)NC(=O)[C@H](C(C)C)N1CCCNC1=O | 2% (inactive) | -0.1 | 2.4% (inactive) | 67.4% (active) | 2% (inactive) | 1.5% (inactive) | 43.5% (inactive) | 80.2% (active) | 73.5% (active)

Reference: PubChem BioAssay
